High-throughput results deposited in PubChem by National Center for Advancing Translational Sciences (NCATS).
This is one part of a sample in which hits are shown more often than they occur.
DT40 TDP1 no CPT = qHTS for Inhibitors of human tyrosyl-DNA phosphodiesterase 1 (TDP1): qHTS in cells in absence of CPT; DT40 Tdp1-/- hTDP1 cells, no CPT, ATP luminescence, 48 h; Potency, µM (titrated, usually from 46.2 µM), inactives show at the top dose activity change, negative = growth inhibition, most hits filed as inhibitors; 420,000 tested, 15% active; AID 686978, 2013; also: potency is read from the fitted curve at half-maximal effect; nearly all actives have a fitted effect of over 55% in size
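Readout: luminescence from CellTiter-Glo after 30 min in the dark at RT. Cells: DT40 Tdp1-/- with stable hTDP1, 400/well. Exposure: compounds alone, ≥48 hr, 37 °C.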
IL1B secr inh = inflammasome signaling inhibition, IL-1 beta readout | THP-1 LPS/ATP IL-1B secretion, AlphaLISA, 16 h; active compounds read low | activity change, % at 57.5 µM | 360,000 tested, 4.7% active; in the data active = activity change below about -50%; inconclusive = mostly about -30% to -49%
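Secreted IL-1B measured by AlphaLISA bead assay after 16 h compound exposure of THP-1 cells; compounds (final up to 57.5 uM) added 1 h before LPS (250 ng/mL) and ATP (1.25 mM) stimulation; lower signal means less secretion.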
HT1080-NT tox = kills 2HG-producing HT-1080-NT fibrosarcoma cells; HT-1080-NT fibrosarcoma viability, CellTiter-Glo ATP luminescence, 48 h; Potency, µM (highest dose often 46.1 µM), inactives show at the highest dose activity, negative = less viability, hits mostly cytotoxic; 360,000 tested, 1.6% active;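 also: NT is the 2HG producing partner of a matched IDH1 knockdown line; potency is read from the fitted curve at half-maximal effect; 0% = DMSO-treated cells and -100% = media-only wells without cells; nearly all actives have a fitted effect of over 55% in size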
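HT-1080-NT fibrosarcoma cells (2HG-overproducing), 750 cells/well in RPMI with 5% FBS, dosed after 2 h and incubated 48 h at 37C. CellTiter-Glo luminescence normalized to DMSO and no-cell wells; concentration-response curves fitted and classed.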
HT1080 IDH1KD tx = HT-1080 IDH1 knockdown cell toxicity (counter line); 360,000 tested, 2% active; HT-1080 IDH1 knockdown viability, ATP luminescence, 48 h; AID 686971; Potency, µM (titrated, usually from 46.1 µM), for the others: at the highest dose activity, negative = toxicity, most hits filed as cytotoxic;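 also: potency is read from the fitted curve at half-maximal effect; 0% = DMSO wells and -100% = cell-free medium wells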
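Luminescent ATP read-out (CellTiter-Glo, 10 min at room temperature) after 48 h compound exposure at 37 °C gave viability of IDH1-knockdown HT-1080 cells. Activity was normalised to DMSO and cell-free wells, then fitted as concentration-response curves.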
TDP1 cell CPT = growth inhibition of DT40 Tdp1-/-;hTDP1 cells with camptothecin (screen for TDP1 inhibitors) | chicken DT40 Tdp1-/-;hTDP1 cells + 20 nM CPT, ATP luminescence, 48 h | Potency, µM (series often up to 46.2 µM), without a hit: at the highest dose activity change, negative = growth inhibition, actives largely listed as inhibitors | 420,000 tested, 12% active | AID 686979; also: potency is read from the fitted curve at half-maximal effect; nearly all actives have a fitted effect of over 55% in size
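Chicken DT40 Tdp1-/- cells complemented with human TDP1, 400 cells/well, exposed to compounds plus 20 nM camptothecin for at least 48 h at 37 C; viability read as ATP content by CellTiter-Glo luminescence.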
12-LOX inh = ALOX12 (human) lipoxygenase inhibition; AID 1671190; P18054; Potency, µM (doses to about 108 µM), without a hit: top-dose activity change, negative = inhibition, most hits filed as inhibitors; purified 12hLO, xylenol orange hydroperoxide absorbance; 580,000 tested, 1.1% active; also: potency is read from the fitted curve at half-maximal effect
Target sequence (P18054 whole entry, looked up): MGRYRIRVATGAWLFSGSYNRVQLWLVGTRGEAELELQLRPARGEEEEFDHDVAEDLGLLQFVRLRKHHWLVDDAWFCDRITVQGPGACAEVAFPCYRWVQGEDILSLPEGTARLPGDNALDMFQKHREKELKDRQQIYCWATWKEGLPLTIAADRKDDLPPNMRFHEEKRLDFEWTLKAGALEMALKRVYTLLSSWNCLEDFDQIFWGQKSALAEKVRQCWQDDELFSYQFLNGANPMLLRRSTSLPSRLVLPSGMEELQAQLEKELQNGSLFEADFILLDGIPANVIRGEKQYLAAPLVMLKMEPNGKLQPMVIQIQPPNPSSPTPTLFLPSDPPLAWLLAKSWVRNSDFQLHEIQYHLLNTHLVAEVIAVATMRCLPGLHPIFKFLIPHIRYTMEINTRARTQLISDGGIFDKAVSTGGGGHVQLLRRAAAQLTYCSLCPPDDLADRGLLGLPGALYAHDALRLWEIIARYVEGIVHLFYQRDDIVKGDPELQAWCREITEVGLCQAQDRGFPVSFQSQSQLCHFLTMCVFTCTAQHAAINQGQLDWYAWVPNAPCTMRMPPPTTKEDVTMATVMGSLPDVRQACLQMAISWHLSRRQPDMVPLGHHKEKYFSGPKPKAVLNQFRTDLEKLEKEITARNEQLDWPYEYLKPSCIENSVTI
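Purified human 12hLO (150 nM final) in 25 mM Hepes, 0.01% Triton X-100, pH 7.0 was preincubated 15 min at room temperature with compound. Then 40 uM arachidonic acid was added, 30 min. Hydroperoxide was read by Fe-XO absorbance ratio 573/405 nm.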
Numbers without * were called inactive; i = inactive; ? = inconclusive; nt = no result shown. Unless noted, calls follow the shape of the dose curve; as a rule, active = well fitted curve in the direction sought with a large enough effect; inconclusive = small, poorly fitted or top-dose-only effect, or another doubt; inactive = no such curve, though single readings can be large; an effect the other way counts as inactive or inconclusive. Unless noted, % is scaled to controls: 0 for no effect and ±100 for the full control effect.

SMILES	DT40 TDP1 no CPT	IL1B secr inh	HT1080-NT tox	HT1080 IDH1KD tx	TDP1 cell CPT	12-LOX inh
C=CC[C@H](CC(=O)NCCO)C(=O)N[C@H](COC(=O)[C@@H](CC=C)CC(=O)OC(C)(C)C)Cc1ccccc1	?	8	-1%	-5%	-18%	-1%
Cc1ccccc1CN1C(=O)c2ccccc2Sc2ccc(C(=O)NC3CCCC3)cc21	?	nt	nt	nt	16µM*	?
CC1(C)CC(=O)c2c(nc(SCC(N)=O)c(C#N)c2-c2ccccc2)C1	nt	nt	nt	nt	nt	-37%
COc1ccc(NC2=Nc3ccccc3N3C2=Nc2c(c(C)nn2-c2ccc(C)cc2)C3c2cccnc2)cc1 (stereo not drawn)	?	-8	9%	6%	21µM*	2%
Cc1ccc(C(=O)/C=C\N(C)C)cc1	nt	nt	nt	nt	nt	56µM*
Cc1cc(C)c(C)c(S(=O)(=O)N2CCN(C(=O)CCc3c(C)nn(C)c3C)CC2)c1C	nt	nt	nt	nt	nt	60%
CCC1=Nc2cc(C(=O)NCCN(CC)CC)ccc2Sc2ccccc21	?	nt	nt	nt	?	-10%
Cc1cc(Br)cc(/C=N/NC(=O)c2ccc3c(c2)OCO3)c1O	23µM*	69	?	16µM*	18µM*	-9%
O=C1CN(C(=O)c2cccc(Br)c2)C(c2ccccc2)c2cc(Cl)ccc2N1 (stereo not drawn)	?	nt	nt	nt	5.2µM*	?
Cc1cc(C(=O)N/N=C/c2ccc([N+](=O)[O-])o2)c(C)o1	18µM*	13	?	-22%	21µM*	?
C=CC[C@@H](CC(=O)N[C@@H](CO)Cc1ccccc1)C(=O)N[C@H](COC(=O)[C@H](CC=C)CC(=O)OC(C)(C)C)Cc1c[nH]c2ccccc12	21µM*	-29	?	-29%	?	3%
CC(=O)c1sc(Nc2cccc(C)c2)nc1C	4%	17	-10%	-9%	-5%	-8%
CCNc1c(NC(=O)c2ccc(C(C)(C)C)cc2)c(=O)oc2ccccc12	nt	nt	nt	nt	nt	-18%
COc1ccc(CNC(=O)c2c(Nc3ccc(OC)cc3OC)sc(C(=O)c3ccc(Cl)cc3)c2N)cc1	?	nt	nt	nt	?	3%
